Compound activity as filed in PubChem.
An excerpt weighted towards active compounds, which were near 4.1% of everything screened.
DAX1 inh-1 – DAX1 (NR0B1) inhibitors, primary screen, cell-based, HEK293, Gal4-DAX1, luciferase luminescence; HEK293 Gal4-DAX1 luciferase reporter; inhibition, % at 6.75 µM; 340,000 tested, 0.99% active; AID 504766, 2011;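 active = inhibition above the mean over all tested compounds plus 3 SD, cut at about 4.2% in these data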;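 note: 0% = DAX1-transfected cells with DMSO and 100% = empty-vector control cells with DMSO; inhibition shows as a rise in luminescence from relieved DAX1 repression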
Target sequence (P51843 207-470 limits assumed): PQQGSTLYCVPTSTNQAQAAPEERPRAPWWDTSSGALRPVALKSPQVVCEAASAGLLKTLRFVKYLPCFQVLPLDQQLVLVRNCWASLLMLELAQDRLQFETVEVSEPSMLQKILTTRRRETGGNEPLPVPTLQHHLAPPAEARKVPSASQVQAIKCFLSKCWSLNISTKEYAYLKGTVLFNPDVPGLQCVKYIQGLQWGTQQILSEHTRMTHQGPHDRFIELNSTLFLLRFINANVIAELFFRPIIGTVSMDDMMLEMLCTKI
hcDAF12 agonist – H. contortus DAF-12 nuclear receptor activators, primary screen, cell-based, luminescence, HEK293, lit1-tk-luc reporter; HEK293 hcDAF-12 lit1-tk-luc reporter; 0% DMSO, 100% Δ7-dafachronic acid; activation, % at 6.8 µM; 370,000 tested, 1.4% active;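 active = activation above the mean of all tested compounds plus 3 SD, cut at about 5.5% in these data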;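 note: 100% = response to 3 µM Δ7-dafachronic acid high control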
ssDAF12 agonist – S. stercoralis DAF-12 nuclear receptor activators, primary screen, cell-based, luminescence, HEK293, GRIP1 co-expression, lit1-tk-luc. Nuclear hormone receptor DAF-12 (Strongyloides stercoralis). HEK293 ssDAF-12/GRIP1 lit1-tk-luc reporter; % of 3 µM dafachronic acid response. activation, % at 6.8 µM. 370,000 tested, 1% active. AID 652126, 2013;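 active = activation above the mean over all tested compounds plus 3 SD, cut at about 0.9% in these data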;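 note: 0% = DMSO-only wells and 100% = 3 µM delta7-dafachronic acid wells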
DAX1 inh-2 – DAX1 (NR0B1) inhibitors on StAR promoter, primary screen, cell-based, luminescence, SF-1 (NR5A1), full-length DAX-1. AID 652010, 2013. inhibition, % at 6.8 µM. 370,000 tested, 1.1% active. HEK293T StAR-luciferase reporter, SF-1/DAX-1 repression relief;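 active = inhibition above the mean over all tested compounds plus 3 SD, cut at about 3.6% in these data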;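 note: 0% = DAX-1 cells with DMSO and 100% = cells lacking DAX-1 with DMSO; higher inhibition means more luminescence from relief of DAX-1 repression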
hgDAF-12 ag – H. glycines DAF-12 receptor agonists, primary screen, cell-based, luminescence, HEK293, GAL4 fusion, UAS-luciferase | Nuclear hormone receptor DAF-12 (Heterodera glycines), GAL4 fusion | HEK293 GAL4-hgDAF12 UAS-luciferase reporter, agonist luminescence; normalized to butyrate control | activation, % at 6.8 µM | 370,000 tested, 1.8% active | AID 687014, 2013;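 active = activation above a cutoff set at the mean of all screened compounds plus 3 SD, cut at about 10% in these data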;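 note: 0% = DMSO wells and 100% = sodium butyrate wells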
* hit, by the source's call; . = not tested or not shown.

SMILES	DAX1 inh-1	hcDAF12 agonist	ssDAF12 agonist	DAX1 inh-2	hgDAF-12 ag
C=CCN1[C@@H](Cc2ccccc2)COc2cccc(N3CCCC3)c2S1(=O)=O	.	0	-1	-1	4
COc1ccc(/C=N/NC(=O)c2ccoc2C)cc1OC	1	1	0	0	2
COc1ccc(C2CC(=O)C(c3ccc(Cl)cc3)=CN2Cc2ccccc2)cc1 (stereo not drawn)	.	-2	-1	-1	3
O=C(NCCc1ccccc1)C1CCC(Cn2c(=O)c3ccccc3n(Cc3cccc(Cl)c3)c2=O)CC1 (stereo not drawn)	6.0*	2	0	0	4
COC(=O)[C@]12C[C@H](CC(=O)NCCCCc3ccccc3)C(=O)N(Cc3ccc(Cl)cc3Cl)C1=C[C@H](C(C)(C)C)O[C@@H]2C	.	-2	-1	-1	4
Cn1cc(Br)c(C(=O)NNC(=O)Nc2ccccc2C(F)(F)F)n1	4.2*	0	-1	1	10
O=C(N/N=C/c1c[nH]c2ccccc12)c1[nH]c2ccc(Br)cc2c1-c1ccccc1	1	4	1.4*	2	-2
O=C(/C=C(\Nc1cc(Cl)c(Cl)c(Cl)c1)c1ccccc1)c1ccccc1	.	5	1.5*	1	7
O=C(NN=C1CCCC1)c1ccccc1[N+](=O)[O-]	2	0	-1	0	-2
O=C(N(c1ccccn1)c1ccccn1)C12CC3CC(CC(Cl)(C3)C1)C2	1	6.2*	-2	0	0
COC(=O)[C@H](Cc1ccccc1)N(Cc1cn(Cc2ccccc2)nn1)S(=O)(=O)c1ccccc1Br	.	2	-1	-2	-3
O=[N+]([O-])c1cc(Oc2cccnc2)cc([N+](=O)[O-])c1	4.4*	-3	-2	-1	-4
Cn1c(C(=O)c2ccccc2)nc2ccccc21	2	3	-1	0	2
Cc1cc(CN2CCCC(N3CCc4ccccc4C3)C2)cc(C)c1O (stereo not drawn)	1	5	1	0	11*
O=C(Nc1ccccc1C(F)(F)F)c1cc(-c2ccccc2O)on1	2	0	0	2	12*
O=C(c1ccncc1)N1CC[C@H]2[C@H](CCCN2Cc2cc(F)cc(F)c2)C1	.	0	-1	-1	-2
CCOC(=O)[C@]12CCCC=C1N(CCCOC)C(=O)[C@@H]2CC(=O)NCCCCc1ccccc1	.	-2	-1	-1	1
COc1ccccc1OCc1cc(C(=O)N2CC3C[C@@H]4CC2C[C@H](C3)C4)no1	2	1	-1	3.7*	12*
O=C(Nc1nc2ccsc2c(=O)s1)c1ccc(Cl)cc1	5.8*	5	0.9*	2	9
O=C(Cn1cncn1)c1ccccc1	5.7*	-2	0	0	0
COc1ccc(C(=O)C[n+]2cc(Br)cc3ccccc32)cc1[N+](=O)[O-]	-1	5.9*	1.0*	0	2
COc1cc(C2C3=C(COC3=O)OC(C)(C)Oc3cc4c(cc32)OCO4)cc(OC)c1OC (stereo not drawn)	0	-1	0	4.1*	-5
COC(=O)c1scc(C)c1N/N=C(\C)c1ccc(F)cc1	0	4	1.0*	1	1
O=[N+]([O-])c1cccc(N=NNc2cccc([N+](=O)[O-])c2)c1	0	-1	-1	1	0
CN(C(=O)CSc1nc2ccccc2c(=O)n1-c1ccccc1F)C1CCS(=O)(=O)C1 (stereo not drawn)	-1	1	0.9*	-1	-3
SMILES	DAX1 inh-1	hcDAF12 agonist	ssDAF12 agonist	DAX1 inh-2	hgDAF-12 ag
CC(CCCN1CCCC1)Nc1ccnc2cc(Cl)ccc12 (stereo not drawn)	7.0*	1	0	0	1
O=C(Nn1cnnc1)c1ccc(Cl)c(Cl)c1	6.2*	0	-1	0	-3
CC(C)(C)C(=O)NCCN1C(=O)S/C(=C\c2ccc([N+](=O)[O-])cc2)C1=O	-1	-2	-1	-1	12*
CCOC(=O)c1csc(NC(=O)C2CCCN(S(=O)(=O)c3cc(OC)ccc3OC)C2)n1 (stereo not drawn)	.	-4	-1	-2	-2
Cc1ccc2[nH]c(O)c(N=Nc3ccccc3[N+](=O)[O-])c2c1	1	3	0	1	3
CCN(CC)c1ccc(NC(=O)c2cncc(Br)c2)cc1	1	1	-1	2	13*
COc1ccc2cc3c(N)nn(C(=O)c4ccc(F)cc4)c3nc2c1	0	-1	-2	0	12*
CSC(=NC#N)N1CCN(C(c2ccccc2)c2ccccc2)CC1	0	1	-1	-1	1
COC(=O)c1ccc2c(c1)C(=O)/C(=C/c1ccc(O)cc1)O2	1	-1	0	0	4
COc1ccc(C(=O)Nc2ccc3cn[nH]c3c2)c(OC)c1	2	1	0.9*	1	-2
Fc1ccc(-c2nc3ccc(Br)cn3c2Cc2cccc(Cl)c2)cc1	.	0	-1	1	3
COc1ccc(Cn2c(C3CC3)nc3ccc(NC(=O)C4CC4)cc3c2=O)cc1	3	3	1	2	11*
O=c1c(-c2ccco2)nc2ccccc2n1C(c1ccccn1)c1nc2ccccc2[nH]1 (stereo not drawn)	.	3	1.1*	1	4
O=C(OC1CC2CCC(C1)[N+]21CCCC1)C(O)(c1ccccc1)c1ccccc1 (stereo not drawn)	.	-1	-1	0	1
Cc1cc(C)c2sc(NC(=O)CN3C(=O)CCC3=O)nc2c1	5.1*	0	-1	1	2
CCc1ccc(-c2csc3ncn(CC)c(=O)c23)cc1	0	-1	18*	0	-3
C/C(CC(=O)Nc1ccc2c(c1)OCCO2)=N\NC(=O)c1ccccc1F	0	2	0	0	5
COc1ccc(CC(=O)OC(C)C(=O)NC2CCCCC2C)cc1 (stereo not drawn)	0	1	-1	0	0
COc1cc(Nc2c3ccccc3nc3ccccc23)cc(OC)c1OC	1	5.7*	0	0	4
O=[N+]([O-])c1ccc2cn(-c3ccccc3)nc2c1	1	6.0*	1.1*	3	13*
CC(=O)NN1C(=O)/C(=C2/Sc3ccc(Cl)cc3N2C)SC1=S	1	1	-1	0	0
O=C(O)c1ccccc1N/N=C/c1cc(Br)cc(Br)c1O	5.6*	2	-1	4	7
C/C(=N\NC(=O)c1ccoc1C)c1cccc2ccccc12	0	3	0	1	13*
CC(=O)CC[C@@H]1CC[C@]2(CCCN(S(=O)(=O)C3CCCCC3)C2)O1	.	-2	-2	2	0
